The results in this text go back to PubChem BioAssay (Tox21).

Inconclusive results are not listed. Entries that show only a call come without a potency. Calls of active or inactive are those of the source. Calls come from the whole dose curve; as a rule, active = well fitted curve in the direction sought with a large enough effect in the repeat runs; inconclusive = weak or mixed curves; inactive = no such curve, though single readings can be large; an effect the other way counts as inactive or inconclusive.

The first assay is described as follows: qHTS RealTime-Glo MT Cell Viability Assay in HepG2 cells - 32 hour (AID 1224877). Note: nearly all actives have a fitted effect of over 55% in size. The conditions noted are these: RealTime-Glo luminescence; series mostly up to 76.8 µM. An outline of the steps:
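Cells + NanoLuc/prosubstrate dispensed (600 cells/well) → 5 h at 37 C/5% CO2 → compounds in DMSO transferred → 40 h incubation at 37 C, luminescence read at 0, 8, 16, 24, 32, 40 h.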
In general terms: qHTS replaces the single test concentration by a dilution series.
For `C1CCC(C2CCCCC2)CC1`, the Potency entry was “inactive”.

Consider `COc1cc(OC)nc(NC(=O)NS(=O)(=O)c2ncccc2C(=O)N(C)C)n1`, for which the Potency result is “inactive”.

Consider `CCOC(=O)NC(=S)Nc1ccccc1NC(=S)NC(=O)OCC`, for which the Potency entry was “inactive”.

Consider `C[C@@H]1CN(C2CCC(C#N)(c3ccc(F)cc3)CC2)CC[C@]1(C(=O)O)c1ccccc1` (stereo partly drawn), for which the Potency entry was “inactive”.

On to `CCOP(=S)(OCC)SCSP(=S)(OCC)OCC`, for which the Potency entry was “inactive”.

Take `O=C(O)c1ccc2[nH]cc(CCCCN3CC=C(c4ccccc4)CC3)c2c1`: the Potency result was “inactive”.

Consider `N#CCCC#N`, for which the Potency entry is “inactive”.

`Nc1n[nH]c(N)n1`: the Potency result is “inactive”.

Take `CCNc1nc(NC(C)C)nc(OC)n1`: the Potency entry was “inactive”.

`CCCCC(=O)Cl`: the Potency entry is “inactive”.

As to `CCN(CC)CCOC(=O)C(C)(c1ccccc1)c1ccccc1`, the Potency result is “inactive”.

Turning to `N#CC(O)c1ccccc1` (stereo not drawn), the Potency entry was “inactive”.

With `O=C1OC(=O)C2C1C1(Cl)C(Cl)=C(Cl)C2(Cl)C1(Cl)Cl` (stereo not drawn), the Potency result was “inactive”.

For `CC(C)NCC(O)c1ccc(N)c(C#N)c1` (stereo not drawn), the Potency result was “inactive”.

For the compound `CN(N=O)C(N)=O`, the Potency entry is “inactive”.

`CS(=O)(=O)c1cc(C(F)(F)F)ccc1C(=O)c1cnoc1C1CC1`: the Potency entry is “inactive”.

With `C[C@]1(O)CC[C@H]2[C@@H]3CCC4=CC(=O)CC[C@]4(C)[C@@]3(F)[C@@H](O)C[C@@]21C`, the Potency entry is “inactive”.

As for `CN(C)CCc1ccc(O)cc1`, the Potency result was “inactive”.

In the case of `COc1cc2c(cc1OC)[C@@]13CCN4CC5=CCO[C@H]6CC(=O)N2[C@H]1[C@H]6[C@H]5C[C@H]43`, the Potency result is “inactive”.

For the compound `CCC/C(=N\OCC)C1=C(O)CC(CC(C)SCC)CC1=O` (stereo not drawn), the Potency entry was “inactive”.

For the compound `O=[N+]([O-])c1cccc(O)c1`, the Potency entry was “inactive”.

With `COc1cc(C[C@@H](C)N)c(OC)cc1C`, the Potency result is “inactive”.

As for `OC(Cn1cncn1)(c1ccc(F)cc1)c1ccccc1F` (stereo not drawn), the Potency result was “inactive”.

Consider `COc1cc(OC)nc(Sc2cccc(Cl)c2C(=O)O)n1`, for which the Potency entry is “inactive”.

As for `CC(CC(C#N)(c1ccccc1)c1ccccc1)N(C)C` (stereo not drawn), the Potency result is “inactive”.

Turning to `CCOP(=S)(OCC)Oc1ncn(-c2ccccc2)n1`, the Potency result was “inactive”.

Another assay can be described thus: A CellTox Green Cytotoxicity Assay to monitor cytotoxicity in HepG2 cells - 24 hour (AID 1224878). Note: nearly all actives have a fitted effect of over 45% in size. Note: potency is the fitted concentration of half-maximal effect. The following applies: CellTox Green fluorescence; series mostly up to 76.8 µM. The gist of the method:
(§1)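 Cytotoxicity was tracked as dead-cell DNA fluorescence in HepG2 cells treated with test compounds at 37 C; each time-point value comes from one kinetic series spanning 0, 8, 16, 24, 32 and 40 h.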
On to `C1CCC(C2CCCCC2)CC1`, for which the Potency result is “inactive”.

As to `Cc1coc2c1CCC(C)C2` (stereo not drawn), the Potency result was “inactive”.

`COc1cc(OC)nc(NC(=O)NS(=O)(=O)c2ncccc2C(=O)N(C)C)n1`: the Potency entry was “inactive”.

As for `CCOC(=O)NC(=S)Nc1ccccc1NC(=S)NC(=O)OCC`, the Potency entry is “inactive”.

Regarding `CCOP(=S)(OCC)SCSc1ccc(Cl)cc1`, the Potency entry was “inactive”.

`C[C@@H]1CN(C2CCC(C#N)(c3ccc(F)cc3)CC2)CC[C@]1(C(=O)O)c1ccccc1` (stereo partly drawn): the Potency entry was “inactive”.

Turning to `O=C(O)c1ccc2[nH]cc(CCCCN3CC=C(c4ccccc4)CC3)c2c1`, the Potency result is “inactive”.

In the case of `O=C1OC(CCN2CCCCC2)OC1(c1ccccc1)c1ccccc1` (stereo not drawn), the Potency entry was “inactive”.

Regarding `Nc1n[nH]c(N)n1`, the Potency result is “inactive”.

For `CCNc1nc(NC(C)C)nc(OC)n1`, the Potency result was “inactive”.

Regarding `CCCCC(=O)Cl`, the Potency entry was “inactive”.

For the compound `N#CC(O)c1ccccc1` (stereo not drawn), the Potency result is “inactive”.

As to `O=C1OC(=O)C2C1C1(Cl)C(Cl)=C(Cl)C2(Cl)C1(Cl)Cl` (stereo not drawn), the Potency entry is “inactive”.

`CN(N=O)C(N)=O`: the Potency entry was “inactive”.

As to `CS(=O)(=O)c1cc(C(F)(F)F)ccc1C(=O)c1cnoc1C1CC1`, the Potency result was “inactive”.

As to `O=S(=O)(O)C(F)(F)C(F)(F)C(F)(F)C(F)(F)C(F)(F)C(F)(F)F`, the Potency entry is “inactive”.

With `CC(Oc1ccc(Oc2ncc(C(F)(F)F)cc2Cl)cc1)C(=O)O` (stereo not drawn), the Potency result is “inactive”.

On to `COc1cc2c(cc1OC)[C@@]13CCN4CC5=CCO[C@H]6CC(=O)N2[C@H]1[C@H]6[C@H]5C[C@H]43`, for which the Potency result is “inactive”.

`CCC/C(=N\OCC)C1=C(O)CC(CC(C)SCC)CC1=O` (stereo not drawn): the Potency entry was “inactive”.

Turning to `COc1cccc(C(=O)NN(C(=O)c2cc(C)cc(C)c2)C(C)(C)C)c1C`, the Potency is 616 nM (active).

Turning to `O=[N+]([O-])c1cccc(O)c1`, the Potency result is “inactive”.

Turning to `CC(C)(C)C(=O)C(Oc1ccc(Cl)cc1)n1cncn1` (stereo not drawn), the Potency result was “inactive”.

On to `CC(CC(C#N)(c1ccccc1)c1ccccc1)N(C)C` (stereo not drawn), for which the Potency result was “inactive”.

As for `CCOP(=S)(OCC)Oc1ncn(-c2ccccc2)n1`, the Potency entry is “inactive”.

The next assay is described as follows: A CellTox Green Cytotoxicity Assay to monitor cytotoxicity in HepG2 cells - 40 hour (AID 1224879). Note: nearly all actives have a fitted effect of over 40% in size. The conditions noted are these: CellTox Green fluorescence; series mostly up to 76.8 µM. An outline of the steps:
as §1
`C1CCC(C2CCCCC2)CC1`: the Potency result was “inactive”.

As to `CCOP(=S)(OCC)SCSc1ccc(Cl)cc1`, the Potency result is “inactive”.

As to `CCOP(=S)(OCC)SCSP(=S)(OCC)OCC`, the Potency entry was “inactive”.

With `O=C(O)c1ccc2[nH]cc(CCCCN3CC=C(c4ccccc4)CC3)c2c1`, the Potency result is “inactive”.

Consider `N#CCCC#N`, for which the Potency result was “inactive”.

`CCCCC(=O)Cl`: the Potency result is “inactive”.

Regarding `CCC(=O)c1ccccc1`, the Potency result is “inactive”.

Turning to `N#CC(O)c1ccccc1` (stereo not drawn), the Potency entry is “inactive”.

As to `CC(C)NCC(O)c1ccc(N)c(C#N)c1` (stereo not drawn), the Potency result is “inactive”.

For the compound `CN(N=O)C(N)=O`, the Potency result is “inactive”.

For `CS(=O)(=O)c1cc(C(F)(F)F)ccc1C(=O)c1cnoc1C1CC1`, the Potency entry is “inactive”.

As for `C[C@]1(O)CC[C@H]2[C@@H]3CCC4=CC(=O)CC[C@]4(C)[C@@]3(F)[C@@H](O)C[C@@]21C`, the Potency entry is “inactive”.

Turning to `CN(C)CCc1ccc(O)cc1`, the Potency entry is “inactive”.

On to `COc1cc2c(cc1OC)[C@@]13CCN4CC5=CCO[C@H]6CC(=O)N2[C@H]1[C@H]6[C@H]5C[C@H]43`, for which the Potency entry was “inactive”.

Turning to `CCC/C(=N\OCC)C1=C(O)CC(CC(C)SCC)CC1=O` (stereo not drawn), the Potency entry is “inactive”.

As to `CCOC(=O)/C=C(C)/C=C/C[C@@H](C)CCCC(C)C`, the Potency entry was “inactive”.

Consider `COc1cccc(C(=O)NN(C(=O)c2cc(C)cc(C)c2)C(C)(C)C)c1C`, for which the Potency result was “inactive”.

On to `O=[N+]([O-])c1cccc(O)c1`, for which the Potency result was “inactive”.

In the case of `CC(C)(C)C(=O)C(Oc1ccc(Cl)cc1)n1cncn1` (stereo not drawn), the Potency result was “inactive”.

With `OC(Cn1cncn1)(c1ccc(F)cc1)c1ccccc1F` (stereo not drawn), the Potency entry was “inactive”.

With `CC(C=O)Cc1ccc2c(c1)OCO2` (stereo not drawn), the Potency result was “inactive”.

As for `COc1cc(OC)nc(Sc2cccc(Cl)c2C(=O)O)n1`, the Potency result was “inactive”.

In the case of `CCOP(=S)(OCC)Oc1ncn(-c2ccccc2)n1`, the Potency entry was “inactive”.
